Our source for the growth values is PubChem BioAssay (NCI).

Compounds without any hit were thinned out: in the full panel of roughly 83,000, 20% have a hit.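 Treatment: one concentration, 48 hours, 96-well format. Scoring: percent growth, with anything below 10 considered active.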 Values without a mark were called inactive. Active and inactive are the calls of the source.

Some test systems named below: NCI-H23 lung; NCI-H226 lung; NCI-H322M lung; HOP-62 NSCLC; NCI-H460 lung; HOP-92 NSCLC; NCI-H522 lung; A549/ATCC NSCLC; 786-0 renal; COLO 205 colon.
Assay in all cases: NCI-60 one-dose screen, 48 h (100 = growth as untreated, 0 = no growth, -100 = all killed)
Holding throughout (conditions): 10 µM unless noted

On to `COc1ccc(CNCCN2C(=O)c3ccc4c5c(ccc(c35)C2=O)C(=O)N(CCNCc2ccc(OC)c(OC)c2OC)C4=O)c(OC)c1OC`, for which the growth was -42.8% (active) with NCI-H23 lung; -13.7% (active) in the experiment on NCI-H226 lung; -1.94% (active) in the experiment on NCI-H322M lung; 20% with HOP-62 NSCLC; -21.2% (active) in the experiment on NCI-H460 lung; 5.62% (active) with HOP-92 NSCLC. The growth was -78% (active) in the experiment with NCI-H522 lung, -39.9% (active) in the experiment on A549/ATCC NSCLC, 8.05% (active) with 786-0 renal and -10.9% (active) in the experiment with COLO 205 colon.
As for `CCOC(=O)/C(C#N)=C1/NNC(=Nc2cccnc2)S1`, the growth with NCI-H23 lung was 97.7%; with NCI-H226 lung, 96.2%; in the experiment with NCI-H322M lung, 105%; in the experiment on HOP-62 NSCLC it was 90.8%; with NCI-H460 lung, 99.3%; with HOP-92 NSCLC, 93.9%. Moreover, the growth in the experiment on NCI-H522 lung is 85.3%; with A549/ATCC NSCLC, 85.3%; in the experiment on 786-0 renal, 98%; in the experiment with COLO 205 colon, 103%.
In the case of `COc1ccc(C(=O)c2nc3ccccc3n2CC(=O)c2ccc(F)cc2)cc1`, the growth in the experiment on NCI-H23 lung is 88.4%; with NCI-H226 lung, 102%; in the experiment on NCI-H322M lung, 99.8%; in the experiment on HOP-62 NSCLC, 91.4%; in the experiment with NCI-H460 lung it was 108%; in the experiment with HOP-92 NSCLC it was 95.5%. Further, the growth with NCI-H522 lung is 35.6%; in the experiment on A549/ATCC NSCLC, 98.2%; in the experiment with 786-0 renal, 87.3%; with COLO 205 colon, 131%.
`CCC(CC)NCC(C)(C)O`: the growth was 97.7% in the experiment on NCI-H23 lung; 109% with NCI-H226 lung; 94% in the experiment on NCI-H322M lung; 119% with HOP-62 NSCLC; 103% with NCI-H460 lung; 105% with HOP-92 NSCLC. Besides, the growth in the experiment with NCI-H522 lung was 105%; in the experiment with A549/ATCC NSCLC, 102%; in the experiment with 786-0 renal it was 107%; with COLO 205 colon, 120%.
`O=C1/C=C/[C@@H](O)[C@@H]2C[C@@H](O)C[C@H]2/C=C/CCC[C@H](CCc2cccc3ccccc23)O1`: the growth was -36% (active) with NCI-H23 lung; -62% (active) with NCI-H226 lung; 25.2% in the experiment on NCI-H322M lung; 21.8% in the experiment on HOP-62 NSCLC; 12.2% in the experiment on NCI-H460 lung; 46.5% in the experiment on HOP-92 NSCLC. Moreover, the growth in the experiment with NCI-H522 lung was -25.8% (active); in the experiment with A549/ATCC NSCLC, 19.3%; in the experiment on 786-0 renal, -44.7% (active); in the experiment with COLO 205 colon, -91.9% (active).
Take `NC1=NN=C(N)C1=Cc1cc2ccccc2n2nnnc12`: the growth with NCI-H23 lung is 99%; in the experiment on NCI-H226 lung it was 100%; in the experiment with NCI-H322M lung, 105%; with HOP-62 NSCLC it was 96.8%; in the experiment on NCI-H460 lung it was 105%; in the experiment with HOP-92 NSCLC, 87.4%. The growth in the experiment with NCI-H522 lung was 95%; with A549/ATCC NSCLC it was 103%; in the experiment on 786-0 renal, 93.9%; with COLO 205 colon, 99.7%.
As for `COc1cc2c(-c3cc4c(cc3CNCCc3ccc5c(c3)OCO5)OCO4)cccc2c(OC)c1O`, the growth is 80.5% in the experiment with NCI-H23 lung; 92.2% with NCI-H226 lung; 84.6% in the experiment on NCI-H322M lung; 70.9% in the experiment on HOP-62 NSCLC; 91.2% in the experiment with NCI-H460 lung; 66.4% with HOP-92 NSCLC. The growth in the experiment on NCI-H522 lung was 79.1%; in the experiment with A549/ATCC NSCLC, 92.3%; in the experiment on 786-0 renal, 90.1%; in the experiment with COLO 205 colon, 117%.
As to `N/C(=N\C(N)=N\c1nc2ccccc2s1)c1cnccn1`, the growth is 19.8% in the experiment with NCI-H23 lung; 22.5% in the experiment on NCI-H226 lung; 25.1% in the experiment on NCI-H322M lung; 40.2% with HOP-62 NSCLC; 11.8% with NCI-H460 lung; 47% in the experiment with HOP-92 NSCLC. For the same molecule, the growth in the experiment with NCI-H522 lung is 22.4%; with A549/ATCC NSCLC it was 21.1%; in the experiment with 786-0 renal, 23.4%; in the experiment on COLO 205 colon, 16.2%.
Consider `COC(=O)C1=C(C(=O)ON)[C@@H]2C=C[C@@]1([C@@H](Cc1ccccc1)Nc1ccccc1)O2`, for which the growth in the experiment on NCI-H23 lung was 90.6%; in the experiment on NCI-H226 lung it was 105%; in the experiment on NCI-H322M lung, 99.5%; with HOP-62 NSCLC, 102%; in the experiment on NCI-H460 lung, 107%; in the experiment with HOP-92 NSCLC, 63.1%. The growth in the experiment on NCI-H522 lung is -74.7% (active); in the experiment with A549/ATCC NSCLC, 92.9%; in the experiment with 786-0 renal, 101%; with COLO 205 colon it was -67% (active).
For the molecule `N#C/C(=C\c1c(-c2ccccc2)[nH]c2ccccc12)C(=O)c1ccc(Cl)cc1`, the growth in the experiment on NCI-H23 lung is 36.9%; in the experiment with NCI-H226 lung, 69%; in the experiment with NCI-H322M lung, 61.8%; with HOP-62 NSCLC it was 41.4%; in the experiment on NCI-H460 lung it was 18.2%; in the experiment on HOP-92 NSCLC it was 55.2%. Further, the growth in the experiment on NCI-H522 lung was 35.3%; with A549/ATCC NSCLC, 48.8%; with 786-0 renal it was 44.6%; with COLO 205 colon, 41.6%.
Take `COC(=O)CNC(=O)[C@]12CCC(C)(C)C[C@H]1C1=CC[C@@H]3[C@@]4(C)Cc5c([nH]c6ccccc56)C(C)(C)[C@@H]4CC[C@@]3(C)[C@]1(C)CC2`: the growth in the experiment on NCI-H23 lung is 92.9%; in the experiment on NCI-H226 lung, 83.5%; with NCI-H322M lung, 91.6%; with HOP-62 NSCLC, 87.8%; in the experiment on NCI-H460 lung it was 87.7%; with HOP-92 NSCLC, 101%. Also, the growth was 80.5% in the experiment with NCI-H522 lung, 50.4% in the experiment on A549/ATCC NSCLC, 91.6% with 786-0 renal and 87% in the experiment with COLO 205 colon.
For the molecule `O=C1c2ccccc2CCC12OC2c1cn(-c2ccccc2)nc1-c1ccc(Cl)cc1` (stereo not given), the growth is 103% with NCI-H23 lung; 75.1% with NCI-H226 lung; 99.6% in the experiment on NCI-H322M lung; 108% in the experiment with HOP-62 NSCLC; 58.9% in the experiment on NCI-H460 lung; 40.5% with HOP-92 NSCLC. For the same molecule, the growth is 87.1% in the experiment on NCI-H522 lung, 92.7% in the experiment on A549/ATCC NSCLC, 115% in the experiment on 786-0 renal and 93.9% in the experiment with COLO 205 colon.
Turning to `CCCCCCCCO/N=C\c1c2c(O)c3c(O)c(C)c4c(c3c1O)C(=O)C(C)(O/C=C\C(OC)C(C)C(OC(C)=O)C(C)C(O)C(C)C(O)C(C)/C=C\C=C(\C)C(=O)N2)O4` (stereo not given), the growth in the experiment on NCI-H23 lung is 22.2%; with NCI-H226 lung, 28%; in the experiment with NCI-H322M lung, 45.9%; with HOP-62 NSCLC, 36%; in the experiment with NCI-H460 lung it was 3.79% (active); with HOP-92 NSCLC, -4.97% (active). The growth is 5.64% (active) in the experiment with NCI-H522 lung, 17.4% in the experiment on A549/ATCC NSCLC, 27.9% in the experiment on 786-0 renal and 4.9% (active) in the experiment with COLO 205 colon.
